Rows were chosen to be rich in hits. Some 3.5% of all compounds tested hit in one or more screens of this group.
NS1 inh: influenza NS1 inhibition. Potency, µM (highest dose often 46.1 µM), for inactives: at the top dose activity, positive = more growth. 270,000 compounds, 0.4% hits; calls by dose curve; further: potency means the concentration at half of the fitted maximal effect; actives are rising curves; nearly all actives have a fitted effect of over 50% in size
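Recovery from NS1-induced slow growth read by OD600 in budding yeast switched to galactose assay medium (pH 6.0, -URA) at 1:100 dilution. Compound 23 nl per well; the matching strain lacking NS1 serves as control.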
LmPK inhibitor: LmPK (Leishmania mexicana) enzyme inhibition; Q27686; purified LmPK, Kinase-Glo ATP luminescence, 1 h; Potency, µM (doses to about 57.5 µM), without a hit: top-dose activity change, negative = inhibition, most hits filed as inhibitors; 290,000 compounds, 0.37% hits; further: potency means the concentration at half of the fitted maximal effect; on the % scale 0 is the no-effect control and ±100 the full control effect
Target sequence (Q27686 whole entry, looked up): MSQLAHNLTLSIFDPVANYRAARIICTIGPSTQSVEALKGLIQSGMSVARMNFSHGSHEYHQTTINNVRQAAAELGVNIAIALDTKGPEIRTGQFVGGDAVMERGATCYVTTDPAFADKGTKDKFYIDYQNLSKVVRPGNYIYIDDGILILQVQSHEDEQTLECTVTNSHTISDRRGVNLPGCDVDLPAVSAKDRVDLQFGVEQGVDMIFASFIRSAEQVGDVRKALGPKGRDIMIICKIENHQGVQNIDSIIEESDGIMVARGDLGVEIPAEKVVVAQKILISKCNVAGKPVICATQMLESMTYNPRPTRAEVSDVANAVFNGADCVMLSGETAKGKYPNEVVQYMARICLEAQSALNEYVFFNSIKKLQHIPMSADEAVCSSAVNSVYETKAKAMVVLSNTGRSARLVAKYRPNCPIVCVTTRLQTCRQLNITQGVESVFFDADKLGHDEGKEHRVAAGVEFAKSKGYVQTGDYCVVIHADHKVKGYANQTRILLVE
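ATP generated from ADP (0.1 mM) and PEP (0.5 mM) by 0.1 nM LmPK over 1 h at room temperature (pH 7.2 imidazole buffer) was detected by coupled luciferase luminescence. Values were normalized to uninhibited and no-enzyme wells.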
Sm TGR block: blocks Schistosoma mansoni thioredoxin glutathione reductase | purified TGR, DTNB reduction, TNB absorbance 405 nm | Potency, µM (series often up to 114 µM), without a hit: at the top dose activity change, negative = inhibition, usual class: inhibitors | 360,000 compounds, 3% hits | AID 485364; further: potency means the concentration at half of the fitted maximal effect; on the % scale 0 is the no-effect control and ±100 the full control effect; nearly all actives have a fitted effect of over 60% in size
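First, TGR (20 nM dispensed) and NADPH were mixed with compound. Second, a 15 min room-temperature incubation followed. Third, further NADPH and then DTNB were added to start the reaction. Finally, TNB absorbance was monitored kinetically.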
RE007 growth inh: less growth of the S. pombe RE007 Vpr strain. 360,000 compounds, 0.21% hits. S. pombe RE007 Vpr strain, BacTiter-Glo ATP luminescence, 24 h. AID 651644. Potency, µM (top dose mostly 92.2 µM), inactives show at the top dose activity change, negative = less growth, usual class: inhibitors; active means well fitted falling curve with a large enough effect; inconclusive means small, poorly fitted or top-dose-only effect; inactive means no such curve, though single readings can be large or run the other way; further: potency means the concentration at half of the fitted maximal effect; on the % scale 0 is the no-effect control and ±100 the full control effect; nearly all actives have a fitted effect of over 50% in size
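Fission yeast RE007 carrying one integrated HIV-1 vpr copy, seeded at OD 0.01 in PMG+AL medium with 23 nL pinned compound. Grown 24 h at 30 degrees; viability read by BacTiter-Glo luminescence after 5 min.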
TbPYK inhibitor: inhibitors of Trypanosoma brucei pyruvate kinase; 410,000 compounds, 0.12% hits; TbPYK enzyme, Kinase-Glo Plus ATP luminescence, 45 min; Q57TT1; Potency, µM (top dose mostly 76.8 µM), inactives show top-dose activity, negative = inhibition, actives largely listed as inhibitors; AID 624173; further: potency means the concentration at half of the fitted maximal effect; on the % scale 0 is the no-effect control and ±100 the full control effect; nearly all actives have a fitted effect of over 50% in size
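Enzyme and substrate buffer are dispensed first and compound is pin-transferred. ADP at 130 uM final then starts the reaction, which runs 45 min at room temperature. Detection reagent is added for 10 min before luminescence is imaged.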
FBPA Giardia inh: blocks Giardia fructose-bisphosphate aldolase activity; AID 2451; Potency, µM (series often up to 59.6 µM), inactives show at the highest dose activity, negative = inhibition, hits mostly inhibitors; purified Giardia FBPA; A8B2U2; 290,000 compounds, 0.71% hits; further: potency means the concentration at half of the fitted maximal effect; on the % scale 0 is the no-effect control and ±100 the full control effect; nearly all actives have a fitted effect of over 55% in size
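40 nM FBPA preincubated 10 min at RT with compound (up to 57.5 uM final), then substrate plus GAPDH/TPI/NAD/arsenate coupling and diaphorase/resazurin added. Fluorescence read after 20 min at RT, 525/598 nm.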
NS1 inh valid: influenza NS1 function inhibition validation; 1,400 tested, under 10 active; activity change, negative = inhibition, % at 32.9 µM; shares compounds with NS1 inh; influenza NS1 function cell assay, 15-point titration; calls by dose curve; further: 0% is about no effect
Flu PR8 replic: influenza virus titer reduction, NS1 project. shares compounds with NS1 inh. MDCK infected influenza A/PR/8/34, virus titer TCID50; active compounds read low. virus titer (log TCID50), log10 TCID50 at 5 µM. 95 compounds, 30% hits. AID 504647; call rule not given here
Starred values were filed as active, the others as inactive; u = inconclusive; x = not tested or not shown. Unless noted, the call rests on the fitted dose curve; in most records, active means well fitted curve in the direction sought with a large enough effect; inconclusive means small, poorly fitted or top-dose-only effect, or another doubt; inactive means no such curve, though single readings can be large; an effect the other way counts as inactive or inconclusive.

SMILES	NS1 inh	LmPK inhibitor	Sm TGR block	RE007 growth inh	TbPYK inhibitor	FBPA Giardia inh	NS1 inh valid	others
COC(=O)c1cc(NC(=O)Cn2ncc3c([nH]c4ccccc43)c2=O)cc(C(=O)OC)c1	x	x	-2%	x	-3%	x	x
O=C(CSc1ccc2nc(-c3ccccc3)cn2n1)Nc1cccc(F)c1	x	x	3%	x	-8%	x	x
O=C1C2CCCN2C(c2cccnc2)N1c1cccc(Cl)c1 (stereo not drawn)	3.5µM*	7%	-32%	1%	-9%	1%	-9
CCOC(=O)C1=C(C)N=C2SC(C)C(=O)N2C1c1ccc(C(=O)OC)cc1 (stereo not drawn)	7.9µM*	8%	-27%	0%	2%	4%	-1
CC(=O)OC1C2CCCC1C(N1CCCC1)CC2 (stereo not drawn)	u	4%	10%	-8%	-6%	-1%	0
Cc1c(C(=O)OCC(C)C)[nH]c2c1C(=O)CC(c1ccco1)C2 (stereo not drawn)	-18%	-1%	u	-8%	-8%	-10%	x
CC(N=Cc1c(O)[nH]c(=O)[nH]c1=O)c1ccccc1 (stereo not drawn)	10µM*	0%	12%	0%	2%	7%	0
CCOc1ccc(S(=O)(=O)Nc2ccccn2)c2ccccc12	1.1µM*	0%	6%	-3%	0%	-6%	-12
NC(=O)C1CCN(C(=O)C23CC4CC(CC(C4)C2)C3)CC1	u	0%	-21%	1%	-2%	3%	-9
COc1ccc(CCNC(=O)c2ccccc2NS(=O)(=O)c2cc(C(=O)O)ccc2OC)cc1	u	2%	-1%	-8%	-4%	-9%	2
CCOc1ccc(N2C(=O)CC(Sc3nc(C)cc(C)c3C#N)C2=O)cc1 (stereo not drawn)	13µM*	6%	-11%	-5%	2%	12%	16
COc1cc(OC)c(N(C)C(=O)c2cn(C3CCCC3)c(=O)c3c2c2ccccc2n3C)cc1Cl	x	x	-12%	x	0%	x	x
Cc1ccc(C(O)Cn2cc([N+](=O)[O-])nc2C)cc1 (stereo not drawn)	u	6%	0%	0%	1%	-4%	8
CC(=O)c1ccc(NS(=O)(=O)c2cccc(C(=O)Nc3ccccc3C(=O)O)c2)cc1	13µM*	-6%	u	4%	-14%	15%	31
COc1ccc(-n2ncc3c(NCCC4=CCCCC4)ncnc32)cc1	x	x	8%	x	0%	x	x
Cc1ccc(C)c(NC(=O)Cn2cc(C(=O)C3CCCCC3)c3ccccc32)c1	x	x	0%	x	3%	x	x
Cc1ccc(NC(=O)C2CCCCC2C(=O)O)cc1C (stereo not drawn)	-1%	10%	9%	-11%	8%	11%	x
O/N=C1\CC/C(=N\O)c2nn(-c3ccccc3Cl)nc21	-3%	-1%	2%	6%	3%	9%	x
CCCOc1ccc(OC(=O)c2sc3ncn(Cc4cccc(F)c4)c(=O)c3c2C)cc1	x	x	64%	x	-9%	x	x
COC(=O)C1(C(=O)OC)C[C@H]2CON=C2[C@H]1c1ccccc1	x	x	x	x	x	0%	x
COc1ccc(-c2noc(CCC(=O)O)n2)cc1	3.5µM*	5%	0%	-11%	4%	-1%	-30
CCOC(=O)C1=C(c2ccccc2)NC(SCC(=O)Nc2cccc(C)c2)=C(C#N)C1c1ccco1 (stereo not drawn)	u	8%	-4%	16%	-7%	0%	-1
CCOc1ccc(-c2nc(SC(C(C)=O)C(=O)N(C)C)c3c(=O)n(C)c(=O)n(C)c3n2)cc1 (stereo not drawn)	x	x	4%	x	-11%	x	x
COc1cccc(C2C(C#N)=C(N)Oc3cc(C)n(Cc4ccco4)c(=O)c32)c1 (stereo not drawn)	-10%	-2%	u	1%	-18%	u	x
CNC(=O)/C(C#N)=c1\s/c(=C/C(=O)OC)c(=O)n1-c1ccccc1	7%	4%	1%	15%	1%	1%	x
SMILES	NS1 inh	LmPK inhibitor	Sm TGR block	RE007 growth inh	TbPYK inhibitor	FBPA Giardia inh	NS1 inh valid	others
COc1ccc(CN2CCN(S(=O)(=O)c3ccc(NC(C)=O)cc3)CC2)cc1OC	2%	0%	4%	0%	6%	-29%	x
CC1Cc2nc(SCC(=O)Nc3ccc4c(c3)OCO4)n(Cc3ccccc3)c(=O)c2S1 (stereo not drawn)	11µM*	6%	1%	-2%	5%	-3%	31
CCOc1ccc(CNC(=O)c2ccc3nc(C(C)C)oc3c2)cc1	x	x	1%	x	0%	x	x
O=C(Nc1cccc(C(F)(F)F)c1)N1CCC(CN2CCCCCC2)CC1	x	x	-26%	x	4%	x	x
CC(=O)NS(=O)(=O)c1ccc(NC(=O)c2cc(-c3ccc(C)cc3)nc3ccccc23)cc1	8.9µM*	3%	-2%	11%	-9%	4%	5
O=C(NCCCc1ccccc1)c1cccc(Br)c1	x	x	x	-21%	1%	x	x
Cc1ccc(-c2csc(NC(=O)c3cccc([N+](=O)[O-])c3)n2)cc1	5µM*	1%	10%	5%	-1%	1%	1
O=C(O)c1cccc(Cn2c(Cl)c(/C=N/NC(=O)c3ccccc3Cl)sc2=O)c1	0.79µM*	-1%	-5%	-16%	-6%	10%	7
COc1cc(NC(=O)CN2C(=O)c3ccccc3Sc3ccc(C(=O)N4CCCC4)cc32)cc(OC)c1	x	x	0%	x	-5%	x	x
Cc1cc(NC(=O)CCC(=O)N(CC(=O)NC2CCCC2)c2cccc(F)c2)no1	u	0%	13%	1%	3%	4%	-7
COc1ccccc1/C=C1\CCCC2=C1Nc1nnnn1C2c1ccccc1OC (stereo not drawn)	u	-1%	4µM*	x	-9%	-13%	u	Flu PR8 replic=8.5

Screening results deposited in PubChem by National Center for Advancing Translational Sciences (NCATS).
